Laboratory results: PubChem BioAssay AID743364 (National Center for Advancing Translational Sciences (NCATS), 2014)
Where a SMILES comes first, the peptide text is derived from it. [ ]: non-standard residue; d: D form. Orn = NCCC[C@H](N)C(=O)O

Experiment: qHTS profiling of inhibitors of Plasmodium falciparum (3D7) proliferation (acoustic dispense)
Conditions: P. falciparum 3D7 in erythrocytes, SYBR Green, 72 h; series mostly up to 49.8 µM; activity change: at the top concentration; active means well fitted curve in the direction sought with a large enough effect; inactive means no such curve, though single readings can be large or run the other way

Activity change, inactive:
C[C@H](Cn1cnc2c(N)ncnc21)OCP(=O)(O)O 0.919%, CC(C)C[C@@H]1NC(=O)[C@H](CCCN)NC(=O)[C@H](C(C)C)NC(=O)[C@@H]2CCCN2C(=O)[C@@H](Cc2ccccc2)NC(=O)[C@H](CC(C)C)NC(=O)[C@H](CCCN)NC(=O)[C@H](C(C)C)NC(=O)[C@@H]2CCCN2C(=O)[C@@H](Cc2ccccc2)NC1=O (cyclo(V[Orn]L[dF]PV[Orn]L[dF]P)) 1.28%, CS[C@H]1SC[C@@H]2C(=O)N(C)[C@H](C(C)C)C(=O)OC[C@H](NC(=O)c3cnc4ccccc4n3)C(=O)N[C@H](C)C(=O)N(C)[C@@H]1C(=O)N(C)[C@H](C(C)C)C(=O)OC[C@H](NC(=O)c1cnc3ccccc3n1)C(=O)N[C@H](C)C(=O)N2C -0.723%, NC1CCC(Nc2nc(Nc3ccc(C(=O)N4CCCCC4)cc3)c3ncn(-c4cccc(F)c4)c3n2)CC1 (centres undefined) -1.28%, CO[C@H]1C=CC=C(C)C(=O)NC2=CC(=O)C(NCCN(C)C)=C(C[C@@H](C)C[C@H](OC)[C@@H](O)[C@@H](C)C=C(C)[C@@H]1OC(N)=O)C2=O 111%, C=CCn1c(=O)c2cnc(Nc3ccc(N4CCN(C)CC4)cc3)nc2n1-c1cccc(C(C)(C)O)n1 -0.259%, CC(=O)Nc1nc(C)c(-c2ccc(Cl)c(S(=O)(=O)NCCO)c2)s1 -1.48%, COc1ccc(-c2nc(N3CCOCC3)c3sc(CN(C)c4ncc(C(=O)NO)cn4)cc3n2)cn1 1.59%, CO[C@H]1O[C@@H]2O[C@@]3(C)CC[C@@H]4[C@@H](C)CC[C@@H]([C@H]1C)[C@@]24OO3 -0.464%
